Hits are enriched below; roughly 12% of the tested compounds scored in any of these assays.
Sfp inh: blocks B. subtilis Sfp PPTase activity. Biochemical Sfp PPTase activity, qHTS. Potency, µM, for inactives: largest response in the series, negative = inhibition, actives largely listed as inhibitors. hit rate 3.5% among 310,000. AID 1490;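 further: the enzyme is Sfp with the accession as filed and its product quenches rhodamine fluorescence; 0% = enzyme reaction without inhibitor and -100% = no enzyme wells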
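Reaction rates are the 30-min fluorescence difference (ex 525, em 598 nm) in wells containing 15 nM Sfp, 5 uM rhodamine-CoA and 12.5 uM BHQ-2-YbbR at pH 7.6 with 10 mM MgCl2.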
BAZ2B block: inhibitors of human BAZ2B bromodomain. Potency, µM (doses to about 114 µM), inactives show top-dose activity change, negative = inhibition, usual class: inhibitors. AlphaScreen BAZ2B-H3K14Ac peptide displacement. AID 504333. Q9UIF8. hit rate 4.4% among 360,000; further: on the % scale 0 is the no-effect control and ±100 the full control effect; nearly all actives have a fitted effect of over 60% in size
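BAZ2B (50 nM) with biotin-H3(5-23)K14Ac peptide (50 nM) in PBS pH 7.4, 0.01% Tween-20, preformed 30 min, then compound 30 min at room temperature; top concentration 110uM. AlphaScreen streptavidin donor/nickel chelate acceptor beads (10 ug/mL final), 20 min dark, signal read.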
G9a inh: inhibitors of human histone lysine methyltransferase G9a; G9a H3K9 monomethylation, AlphaScreen, 2 h; Q96KQ7; Potency, µM (series often up to 102 µM), inactives show at the highest dose activity, negative = inhibition, most hits filed as inhibitors; hit rate 8.8% among 350,000; AID 504332; further: on the % scale 0 is the no-effect control and ±100 the full control effect; nearly all actives have a fitted effect of over 75% in size
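Enzyme 20 nM + cpd, 15 min RT; add b-H3K9 pep 500 nM / SAM 20 uM; 2 h RT; anti-H3K9me1 Ab 0.5 ug/mL + SA donor / anti-rabbit acceptor beads 20 ug/mL each, 10 min; AlphaScreen read.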
JMJD2A Tudor inh: inhibitors of human JMJD2A Tudor domain; AlphaScreen JMJD2A-Tudor / H3K4me3 peptide binding; Potency, µM (series often up to 114 µM), for the others: at the top dose activity change, negative = inhibition, actives largely listed as inhibitors; hit rate 4.4% among 390,000; AID 504339; further: on the % scale 0 is the no-effect control and ±100 the full control effect; nearly all actives have a fitted effect of over 50% in size
Target sequence (O75164 whole entry, looked up, the tested form may be a part): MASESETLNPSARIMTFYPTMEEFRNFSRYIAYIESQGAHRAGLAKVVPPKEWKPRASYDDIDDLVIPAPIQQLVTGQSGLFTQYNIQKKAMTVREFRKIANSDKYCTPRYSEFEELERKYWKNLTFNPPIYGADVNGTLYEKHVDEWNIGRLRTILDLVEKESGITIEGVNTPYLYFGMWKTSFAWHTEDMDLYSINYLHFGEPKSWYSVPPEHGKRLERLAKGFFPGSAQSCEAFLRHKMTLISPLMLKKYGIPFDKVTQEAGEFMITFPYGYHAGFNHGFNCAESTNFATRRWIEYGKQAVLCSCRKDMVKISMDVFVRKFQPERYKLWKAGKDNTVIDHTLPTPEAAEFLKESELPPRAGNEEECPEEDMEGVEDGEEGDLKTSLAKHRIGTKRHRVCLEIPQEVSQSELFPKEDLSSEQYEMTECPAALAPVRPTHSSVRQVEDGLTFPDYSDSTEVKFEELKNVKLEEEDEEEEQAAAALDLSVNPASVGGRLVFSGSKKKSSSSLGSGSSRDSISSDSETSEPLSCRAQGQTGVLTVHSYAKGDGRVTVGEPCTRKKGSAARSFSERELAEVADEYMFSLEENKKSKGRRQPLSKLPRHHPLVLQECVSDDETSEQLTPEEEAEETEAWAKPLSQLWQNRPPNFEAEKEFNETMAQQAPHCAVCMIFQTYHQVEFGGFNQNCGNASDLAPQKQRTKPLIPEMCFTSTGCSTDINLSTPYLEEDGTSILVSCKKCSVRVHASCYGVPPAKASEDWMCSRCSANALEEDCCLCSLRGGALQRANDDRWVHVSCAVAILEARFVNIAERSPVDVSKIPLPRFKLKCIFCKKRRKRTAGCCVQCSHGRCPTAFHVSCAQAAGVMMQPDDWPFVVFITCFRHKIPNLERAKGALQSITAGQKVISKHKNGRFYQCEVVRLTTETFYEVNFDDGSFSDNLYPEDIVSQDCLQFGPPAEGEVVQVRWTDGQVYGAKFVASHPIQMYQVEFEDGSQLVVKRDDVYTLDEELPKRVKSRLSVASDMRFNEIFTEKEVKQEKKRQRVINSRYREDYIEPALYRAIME
HP1b chromo inh: inhibitors of HP1-beta chromodomain binding to methylated histone tails; AlphaScreen HP1-beta / biotin-H3K9me3 peptide binding; P83916; hit rate 0.56% among 390,000; Potency, µM (top dose mostly 114 µM), without a hit: at the highest dose activity change, negative = inhibition, hits mostly inhibitors; further: nearly all actives have a fitted effect of over 70% in size
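Compound inhibition of the preformed complex between 50 nM HP1-beta and 50 nM biotinylated H3K9me3 peptide was read by AlphaScreen. Buffer was PBS pH 7.4 with 0.01% Tween-20. Incubations ran 30 min at room temperature, with 10 ug/mL donor/acceptor beads.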
* = called active by the depositor; ? = inconclusive; . = no result shown; [ ] = remark or other dose. The call rests on the fitted dose curve; in most records, active means well fitted curve in the direction sought with a large enough effect; inconclusive means small, poorly fitted or top-dose-only effect, or another doubt; inactive means no such curve, though single readings can be large; an effect the other way counts as inactive or inconclusive. Potency means the concentration at half of the fitted maximal effect.

SMILES	Sfp inh	BAZ2B block	G9a inh	JMJD2A Tudor inh	HP1b chromo inh
CC(C)C[C@H](NC(=O)NCc1ccc(Cl)cc1)C(=O)O	15%	2%	35µM*	-25%	13%
COc1ccc(N2CCN(C(=O)C(OC(C)=O)c3ccccc3)CC2)cc1 (configuration not stated)	10%	-7%	8.9µM*	-3%[57.1 µM]	17%
Cc1cc(C)n2nc(-c3ccsc3-n3c(C)ccc3C)cc2n1	50µM*	-36%	50µM*	?	-7%
CCC(=O)N/N=C/c1ccc(-c2ccc([N+](=O)[O-])cc2)o1	-7%	-4%	.	-6%	0%
c1ccc2[nH]c(SCc3cn4cccnc4n3)nc2c1	-13%	-7%	14µM*	4%	27%
COc1cc(/C=N/NC(=O)c2ccncc2)ccc1OC(C)=O	21%	-5%	12%	7%	33%
CCOc1ccccc1N1Cc2cc(C)c(C)cc2C1	1%	-35%	?	-35%	13%
Cc1nn(-c2ccc(Cl)cc2)c(=O)c2ccccc12	2%	1%	7%	-9%	36%
O=C(NCc1ccco1)c1ccccc1NS(=O)(=O)c1cccs1	4%	-4%	?	-22%	20%
Cc1cc(NC(=S)Nc2ccc(C)c(Cl)c2)n[nH]1	?	?	1.3µM*	?	-14%
Cc1ccsc1/C=N/n1c(COc2ccccc2)n[nH]c1=S	-10%	10%	0.89µM*	?	-15%
CCOC(=O)c1c(N)sc2c1CCCC2	?	?	?	?	-19%
CCOc1ccccc1-c1nc2c([nH]1)c(=O)n(C)c(=O)n2C	5%	5%	28%[2.33 µM]	-16%	33%
O=C(O)C1CCC(C(=O)O)O1 (configuration not stated)	.	.	.	45µM*	-11%[57 µM]
CCCCCn1c(Sc2nc3ccccc3s2)nc2c1c(=O)[nH]c(=O)n2C	7%	10%	1%	-13%	27%
Cc1nn(-c2ccccc2)c(C)c1/C=N/n1c(-c2ccc(Cl)cc2)n[nH]c1=S	-20%	-27%	5µM*	?	-7%
COc1ccc(-c2csc(NC(=O)c3ccccc3NS(=O)(=O)c3ccc(F)c(F)c3)n2)cc1	-5%	45µM*	-37%[12.7 µM]	56µM*	?
O=C(COC(=O)c1ccc[nH]c1=O)Nc1ccc(S(=O)(=O)N2CCCC2)cc1	4%	-23%	7%[12.7 µM]	?	5%
COc1ccc(N2CCN(C(=O)c3[nH]c4ccc(OC)cc4c3C)CC2)cc1	-6%	?	40µM*	28µM*	?
COc1cc(NC(=O)c2cccnc2)c(Cl)cc1NC(=O)c1ccccc1	20%	2%	36%	-5%	20%
CN(C)c1ccc(/C=C/c2cc[n+](C)cc2)cc1	3%	?	10µM*	-20%	-27%
O=C(CNCCCO)Nc1cc(C(F)(F)F)cc(NC(=O)CNCCCO)c1Cl	5%	10%	11µM*	-12%	34%
Oc1ccc(/C=C\c2cc(O)cc(O)c2)cc1	-3%	.	-41%[5.15 µM]	.	.
O=C(C1=C(O)C(=O)N(CC2CCCO2)C1c1cccc(O)c1)c1ccco1 (configuration not stated)	4%	-1%	45µM*	-3%	16%
Cc1ccc(C(=O)Nc2cccc(C(F)(F)F)c2)cc1NC(=O)c1c[nH]c2cc(C(F)(F)F)ccc2c1=O	.	.	.	-9%	47%
SMILES	Sfp inh	BAZ2B block	G9a inh	JMJD2A Tudor inh	HP1b chromo inh
O=C(CN1CCC(C(=O)c2ccc3c(c2)OCCO3)CC1)NCc1ccccc1	19%	-22%	0%	-14%	-20%
Cc1ccc(NC(=O)C2CCCN(c3ncnc4onc(C)c34)C2)c(Cl)c1 (configuration not stated)	.	8%[57.1 µM]	-19%[59 µM]	1%	31%
CCOc1ccc(CC(=O)C2=C(N3CCOCC3)CC(C)(C)CC2=O)cc1OCC	-2%	-24%	25µM*	-19%	28%
O=C(CN1C(=O)c2ccccc2C1=O)Nc1nnc(C2CCCO2)s1 (configuration not stated)	-13%	-15%	45µM*	-7%	16%
O=C(NCCOc1cccc(Cl)c1Cl)c1cc(-n2cnnc2)ccc1Cl	12%	12%	20%[2.33 µM]	-17%	29%
Cc1oc(C(=O)O)cc1COc1ccc2c3c(c(=O)oc2c1C)CCCC3	14%	2%	-5%[59 µM]	.	.
COc1ccc(/C=C(/C#N)C(=O)Nc2ccccc2C)cc1C(=O)O	-14%	-8%	21%[59 µM]	-27%	27%
COc1cc2c(cc1OC)CN(Cc1cc(OC)c(O)c(OC)c1)CC2	3%	-11%	32µM*	-3%	57%
COC(=O)c1ccccc1NC(=O)CNc1cc(OC)c(OC)cc1C	-8%	45µM*	20µM*	?	-23%
O=[N+]([O-])c1ccc(O)c(-c2nn[nH]n2)c1	-18%	2.8µM*	?	3.2µM*	?
COc1ccc(C(=O)Nc2nnc(C(F)(F)F)s2)cc1	7%	0%	22%[59 µM]	56µM*	?
Cc1cccc(-n2c(O)c(C=Nc3cccc(O)c3)c3ccccc3c2=O)n1	11%	-27%	-6%	-13%[11.4 µM]	-19%
C=CCN(C(=O)CCC(=O)Nc1cc(C)on1)C(C(=O)NC1CCCC1)c1ccc(C)cc1 (configuration not stated)	13%	-19%	?	-15%	-3%
NC(C(=O)O)[C@@H]1CC(Cl)=NO1 (some centres not stated)	-19%	.	-34%[2.33 µM]	.	.
O=C(c1cccnc1)N1CCC(Oc2ccc(C(=O)N3CCCCO3)cc2)CC1	24%	5%	10%	-6%	60%
O=C1NC(=O)C(=Cc2ccco2)S1	.	.	.	-12%	19%
CS(=O)(=O)N(CC(=O)N1CCN(Cc2ccc3c(c2)OCO3)CC1)Cc1ccc(Cl)cc1	-3%	56µM*	?	-27%	7%
Cc1c(/C=N/NC(=O)c2cc(Br)ccc2O)c(=O)n(C)c(=O)n1C	3%	4%	5%[59 µM]	-1%	25%
Cc1cc(C)c2ccc(NN)nc2c1O	50µM*	7%	32µM*	-16%	42%
O=C(OCc1c(-c2ccccc2)ncc2ccccc12)c1ccc(Cl)cc1Cl	.	-4%	3%[0.501 µM]	1%	44%
Cc1ccc2nc(-c3ccc(C)o3)c(Nc3ccc4c(c3)OCO4)n2c1	.	.	.	-26%	19%
CCOC(=O)c1[nH]cnc1C(=O)Nc1ccccc1OC	2%	89µM*	?	?	34%
N#C/C(=C/c1ccc(N2CCOCC2)o1)C(=O)Nc1ccccc1	?	-26%	-2%	-21%	17%
Cc1cc(C)c(-n2[nH]nnc2=S)c(C)c1	28µM*	?	14µM*	32µM*	-17%
COc1ccc(-c2nc(CS(=O)CC(=O)NC3CCCC3)c(C)o2)cc1OC (configuration not stated)	6%	0%	?	-14%	11%[57 µM]
CCc1nn(CC(=O)NCCCN(CC)CC)c(=O)c2cc3occc3n12	.	1%	7%[59 µM]	-17%	41%

Screening results deposited in PubChem by National Center for Advancing Translational Sciences (NCATS).
